The campaign covered roughly 52,000 compounds. About 4,300 (8.3%) were called active. Only a selection was taken, and actives are over-represented in it overall. Values without a mark were called inactive. Cut-off read from the data, not from the text of the source: active = survival mostly below about 52% (no sharp cut-off); inactive = mostly above about 56%.

For the test, the system named is DeltatarO mutant. The test is described as follows: growth inhibition of S. aureus wild type versus tarO mutant, primary screen, teichoic acid synthesis inhibitors, RN4220, OD600 (AID 463173). Conditions: OD600, 18 h, stronger effect = lower value, screened at 18.75 µg/mL (by protocol).
For the compound `Cc1cc(C)cc(NC(=O)CSc2nccn2C2CCCC2)c1`, the survival is 94%. As for `Cc1ccccc1C(=O)Oc1c(Sc2ccccc2)c(C)nn1C(C)(C)C`, the survival is 21% (active). For `COc1ccc(C(=O)Oc2ccc(C(c3c(C)[nH][nH]c3=O)c3c(C)[nH][nH]c3=O)cc2)cc1` the value was 80%. For `Cc1cc(C)c2oc(C(=O)Nc3c(C(=O)Nc4ccccc4)oc4ccccc34)cc(=O)c2c1` the value was 51% (active); for `COc1ccc(-c2cc(C)no2)cc1S(=O)(=O)N1CCN(c2ccc(C(C)=O)cc2)CC1`, 91%.

For `COc1ccc(S(=O)(=O)N(C)CC(=O)NCc2ccc3c(c2)OCO3)cc1`, the survival is 89%. For `CCOC(=O)c1c(S(=O)(=O)N2CCCC(C(=O)Nc3cc(C)ccn3)C2)c(C)n(C)c1C` (configuration not stated) the value was 83%; for `Cc1cc(=O)[nH]c2nnc(SCC(=O)NC(C)(C)C)n12`, 77%; for `COC(=O)CN1C(=O)CSc2ccc(S(=O)(=O)Nc3cccc(C)c3C)cc21`, 63%. For `CCc1cccc(NC(=O)Cn2c(=O)n(-c3ccccc3C)c(=O)c3c2c2cc(C)ccc2n3C)c1` the value was 85%; for `O=C(NC1CCCCC1)C(c1ccco1)N(Cc1ccccc1)C(=O)Cn1nnc2ccccc21` (configuration not stated), 69%.

`CCCc1nc2sc3c(N4CCC(C)CC4)ncnc3c2c2c1CCCC2`: the survival is 61%. Under `CCOc1ccccc1CNC(=O)CN1C(=O)C2CCCCN2c2ccc(C(=O)N(C)C)cc21` (configuration not stated) stands 120%; under `COc1ccc(NC(=O)CN(C)S(=O)(=O)c2cnc[nH]2)cc1Cl`, 98%. For `COc1ccc(Cl)cc1NC(=O)CSc1cc(C)[nH]c(=O)n1`, the survival is 80%.

With `COc1ccccc1-c1noc(-c2ccc(NC3CCCCC3)c([N+](=O)[O-])c2)n1`, the survival was 41% (active).

Take `COc1ccc(-c2cn3c(n2)sc2cc(C(=O)NC4CCCCC4)ccc23)cc1`: the survival was 79%. For `O=C1CSC2(C(=O)N(Cc3ccccc3F)c3ccccc32)N1c1cccc(C(F)(F)F)c1` (configuration not stated) the value was 87%; for `O=C(c1ccccc1Cl)N1CCCC(c2nc3c(nnn3Cc3ccc(F)cc3F)c(=O)[nH]2)C1` (configuration not stated), 56%; for `COc1ccccc1CNC(=O)CSc1nc(=O)[nH]c2c1CCC2`, 78%. For `CCn1c2ccccc2c2cc(CN3CCN(Cc4ccccc4C)CC3)ccc21` the value was -3% (active); for `O=C(O)c1cccnc1N1CCOCC1`, 84%; for `O=C(CCCn1c(=O)c2cccn2c2ccc(F)cc21)NCCc1ccccc1`, 47% (active).

As to `CCOc1ccc(Nc2c(S(=O)(=O)c3ccccc3)cnc3ccc(F)cc23)cc1`, the survival is 92%.

Take `COc1cccc2sc(N3CCN(C(=O)CCS(=O)(=O)c4ccc(F)cc4)CC3)nc12`: the survival was 66%.

For the compound `Cc1ccccc1Nc1c(-c2c(F)cccc2Cl)nc2ccc(Br)cn12`, the survival is 69%.

For the compound `CCCCN1C(C(=O)c2ccccc2)=C(OC(C)=O)c2ccccc2S1(=O)=O`, the survival was -4% (active). For `O=C(CCc1ccccc1)NCc1ccco1` the value was 88%; for `Cc1cccc2cc(CN(C(=O)c3ccco3)C3CCCC3)c(=O)[nH]c12`, 51%. As to `COC(=O)c1c(-c2ccc(Cl)cc2)noc1N1CCN(c2cccc(C)c2C)CC1`, the survival was 79%. For `COc1cc2nc(C3CCC3)n(N)c(=O)c2cc1OC` the value was 75%; for `CC(C)NS(=O)(=O)c1cccs1`, 65%. Take `Cc1ccc(NC(=O)c2c(C)nc3sc(C(=O)Nc4ccc(F)cc4)c(N)c3c2-c2ccc(C)o2)c(C)c1`: the survival is 60%. Consider `Cc1ccc(C)c(-c2nn(CC(=O)Nc3cc(F)ccc3F)c(=O)c3c2CCCC3)c1`, for which the survival was 41% (active). For `COc1ccc(-c2csc3nc(-c4ccc(F)cc4)oc(=O)c23)cc1OC` the value was 48% (active); for `CN(C)c1ccc(C(CNS(=O)(=O)c2ccccc2)N2CCc3ccccc32)cc1` (configuration not stated), 99%. For `Cc1ccccc1NC(=O)Cn1cc(S(=O)(=O)N2CCCC2)c(S(=O)(=O)N2CCCC2)c1` the value was 90%; for `CCn1c(NN)nc2sc3c(c2c1=O)CC(C)(C)OC3`, 104%. Under `COc1ccc(Cl)cc1NC(=O)CSc1nnc(C)n2c1cc1sccc12` stands 68%. Regarding `CC1CCCCN1CCCNC(=O)c1ccc2c(c1)sc1nc(-c3ccc(F)cc3)cn12` (configuration not stated), the survival was 29% (active). For the compound `CCOc1ccc(-c2nnc(SCC(=O)NCc3ccc(C)cc3)nc2-c2ccc(OCC)cc2)cc1`, the survival is 106%. Under `Cc1ccc(C)n1-c1nnc(N2CCCC(C(=O)NCc3ccc(F)cc3)C2)s1` (configuration not stated) stands 93%; under `O=C(Nc1cc(-c2nc3ccccc3o2)ccc1Cl)c1ccc(Br)o1`, 54% (active). Consider `CN(C)c1ccc(C(CNS(=O)(=O)c2ccc(F)cc2)N2CCc3ccccc32)cc1` (configuration not stated), for which the survival was 32% (active). Take `CCOC(=O)c1c(C)oc2ncnc(N3CCN(c4ccccc4)CC3)c12`: the survival was 89%. Under `COc1ccc(/C=C/C(=O)Nc2nc3n(n2)C(c2ccc(F)cc2)C=C(c2ccccc2)N3)cc1` (configuration not stated) stands 42% (active); under `CCOc1ccc(NS(=O)(=O)c2ccc3[nH]cc(C(=O)N4CCCC4)c(=O)c3c2)cc1`, 85%; under `CCOc1ccc(N2CC(NC(=O)c3ccc(Cl)cc3)CC2=O)cc1` (configuration not stated), 73%.

In the case of `COc1ccccc1CNC(=O)CN1C(=O)COc2ccc(S(=O)(=O)N3CCC(C)CC3)cc21`, the survival is 76%. In the case of `COc1ccc(NC(=O)CCn2c(=O)c3cccn3c3ccccc32)c(OC)c1`, the survival was 47% (active).

For `CC(=O)c1ccc(NC(=O)C2CCC(CNS(=O)(=O)c3ccc(Br)s3)CC2)cc1` (configuration not stated), the survival was 69%. As to `COCCN1C(=O)C(=O)/C(=C(/O)c2ccccc2)C1c1ccccc1` (configuration not stated), the survival is 102%. Under `Cc1cc(C)cc(OCC(=O)NC(Cc2c[nH]c3ccccc23)C(=O)O)c1` (configuration not stated) stands 51%. Under `Cc1cc(C)n(-c2nc(C)c(C)c(=O)n2CC(=O)Nc2ccc([N+](=O)[O-])cc2)n1` stands 77%. Take `CC1=CC(C)(C)N(C(=O)Cc2ccccc2)c2ccccc21`: the survival is 115%. Under `Cc1cccc2nc(-c3cccnc3)c(Nc3ccc(C(C)C)cc3)n12` stands 70%. For `COc1ccccc1CCNC(=O)c1cccn1-c1nnc(N2CCCCC2)s1` the value was 95%.

Source of the values: PubChem BioAssay AID463173 (ICCB-Longwood Screening Facility, Harvard Medical School, 2010).
